Data: PubChem BioAssay
The source made the active and inactive calls.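 Rule for the calls, unless noted: active = visually confirmed hit in the image check and inhibition above 20%; inconclusive = visually confirmed hit but inhibition not above 20%; inactive = no visual hit in the image check.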

assay: reduction of polyQ htt aggregates in cells – imaging, exon1htt(103Q)mCFP cells, high-content imaging, primary screen (AID 483;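 active = visual image review flags a hit and inhibition of aggregation exceeds 20%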;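 note: compound exposure lasted 3 days before fixation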;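 for nuclei count: percent of the per-plate median nuclei count of sample wells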); details: exon1htt(103Q)mCFP cell line, aggregate imaging, at 2 µM; inhibition of aggregation: stronger effect = higher value; nuclei count: measured here: cell count, toxicity

Row | Compound | inhibition of aggregation | nuclei count
1 | CCc1nnc(NC(=O)OCc2ccccc2)s1 | 0.2% (inactive) | 99.3%
2 | O=C(C1CC1)N(Cc1ccco1)c1nc(-c2ccccc2)cs1 | 3.5% (inactive) | 104%
3 | Cc1ccccc1OCCN1C(=O)NC2(CCc3ccccc32)C1=O (stereo not given) | 8.4% (inactive) | 94.7%
4 | COc1ccc(OC(C)C(=O)N2CC(C)OC(C)C2)cc1 (stereo not given) | -4.6% (inactive) | 97.2%
5 | CCOC(=O)C(C)On1c(SC(C)C(=O)OCC)nc2ccccc2c1=O (stereo not given) | 10.3% (inactive) | 103%
6 | O=C(COC(=O)Cc1cccc(C(F)(F)F)c1)NCC1CCCO1 (stereo not given) | 3% (inactive) | 106%
7 | CCCc1[nH]nc2c1C(c1cccc(OC(=O)c3ccco3)c1)C(C#N)=C(N)O2 (stereo not given) | -11.9% (inactive) | 105%
8 | CS(=O)(=O)N(CC(=O)N1CCN(c2cccc(Cl)c2)CC1)C1CCCCC1 | 11% (inactive) | 87.4%
9 | Clc1ccccc1OCc1nn2c(-c3ccncc3)nnc2s1 | 35.5% (inactive) | 91.1%
10 | Cc1cccc(N2CCN(C(=O)c3cc4c(=O)[nH]c5ccccc5c4n3C)CC2)c1C | 5.3% (inactive) | 85.4%
11 | N#CC(C(=O)C1CCCCC1)c1nc2ccccc2[nH]1 (stereo not given) | -11.3% (inactive) | 101%
12 | Cc1nc2ccccc2c2oc(C(=O)NCc3ccccn3)cc12 | 17.9% (inactive) | 65.8%
13 | COCCN(CC(=O)NC1CCCCC1)C(=O)CSc1nc2ccccc2o1 | 3.4% (inactive) | 105%
14 | Cc1ncoc1C(=O)Nc1cccc(Cl)c1C | 52.7% (active) | 56.4%
15 | COc1cccc(OC)c1C(=O)N1CCOCC1 | 7.2% (inactive) | 103%
16 | COC(=O)c1ccccc1NC(=O)c1noc2c1CC(C(C)(C)C)CC2 (stereo not given) | 0.9% (inactive) | 104%
17 | Cc1ccc(-c2cc(C(F)F)nc(NCc3cccnc3)n2)cc1 | -44.3% (inactive) | 81.9%
18 | O=C(NCc1ccccc1)N1CCn2c(nc3ccccc32)C1 | 8.2% (inactive) | 99.6%
19 | COc1ccc(CN(C)CC(=O)c2c(N)n(Cc3ccccc3)c(=O)n(C)c2=O)c(OC)c1 | -15.1% (inactive) | 103%
20 | Cc1nc(C)c(C(=O)Nc2ccc(Oc3ccccc3)cc2)o1 | -26.8% (inactive) | 105%

Row | Compound | inhibition of aggregation | nuclei count
21 | CCOc1ccc2nc(NC(=O)C(NS(=O)(=O)c3cccs3)C(C)C)sc2c1 (stereo not given) | 6.2% (inactive) | 105%
22 | CC1CCN(CCCNC(=O)c2cn(C)c3ccc(S(=O)(=O)N4CCCC4)cc3c2=O)CC1 | 0% (inactive) | 93.4%
23 | COCCN1C(=O)C(=O)/C(=C(/O)c2cccc(OC)c2)C1c1ccncc1 (stereo not given) | 17.9% (inactive) | 95.1%
24 | C[C@H](NC(=O)Nc1ccccc1F)C(=O)O | 4.9% (inactive) | 86%
25 | Nc1c(Sc2ccccc2)c(=O)[nH]c(=O)n1Cc1ccccc1 | -8.5% (inactive) | 92.6%
26 | Cc1ccc(C)c(Cn2c(=O)n(CCC(=O)NCc3ccco3)c(=O)c3sccc32)c1 | 3.9% (inactive) | 95.3%
27 | CCn1c(=S)sc2nc(C)sc21 | -4.4% (inactive) | 76.2%
28 | CC(C)(C)OC(=O)N1CCOCCOCCN(C(=O)OC(C)(C)C)CCOCCOCC1 | 2.5% (inactive) | 92.3%
29 | O=C(NC1CCCCC1)C(c1ccco1)N(Cc1cccnc1)C(=O)C1COc2ccccc2O1 (stereo not given) | -14.5% (inactive) | 111%
30 | COC(=O)c1c(-c2ccc(F)cc2)noc1N | -3.7% (inactive) | 106%
31 | Cn1ccnc1C(O)c1ccco1 (stereo not given) | -15.7% (inactive) | 97.2%
32 | O=C(NCCN1CCOCC1)c1ccc2c(c1)N(Cc1ccccc1)C(=O)CS2 | -8.5% (inactive) | 102%
33 | N#CC1=C(N)n2c(s/c(=C\c3ccco3)c2=O)=C(C#N)C1c1ccco1 (stereo not given) | 8.3% (inactive) | 106%
34 | c1ccc2c(c1)ccc1nnc(-c3ccc4c(c3)OCO4)n12 | 18.1% (inactive) | 87.8%
35 | COc1cccc(-c2cc(C(=O)Nc3cc(C)n(Cc4ccc(Cl)cc4)n3)no2)c1 | 10.2% (inactive) | 100%
36 | CCC(C)n1[nH]c(=O)c2c(C)cc(C)nc21 (stereo not given) | 2.2% (inactive) | 101%
37 | CN(CC(=O)Nc1ccncc1)S(=O)(=O)c1ccccc1 | 11.1% (inactive) | 108%
38 | CC(=O)Oc1cccc(/C=c2\sc3nc(-c4ccco4)nn3c2=O)c1 | -30% (inactive) | 103%
39 | Cn1c(=O)cc(OCC(=O)N2CCN(c3cccc(C(F)(F)F)c3)CC2)c2ccccc21 | -13.4% (inactive) | 118%
40 | C=CCc1cc(C(=O)N2CCCCC2)ccc1O | 6.3% (inactive) | 99.5%

assay: endothelial E-selectin expression blockers – imaging, HUVEC, immunofluorescence, MLSMR starter and 10KST1 sets, primary screen (AID 487); details: HUVEC TNFalpha-induced E-selectin immunofluorescence imaging, at 2 µM; inhibition: stronger effect = higher value; nuclei count: measured here: cell number, toxicity;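 for inhibition: signal is fraction of cell area covered by stained E-selectin grains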;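 for nuclei count: 100% = median nuclei count of all wells on the same plate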

Row | Compound | nuclei count | inhibition
41 | CCc1nnc(NC(=O)OCc2ccccc2)s1 | 120% | -59.3% (inactive)
42 | O=C(C1CC1)N(Cc1ccco1)c1nc(-c2ccccc2)cs1 | 109% | -72.7% (inactive)
43 | Cc1ccccc1OCCN1C(=O)NC2(CCc3ccccc32)C1=O (stereo not given) | 99.4% | 8.5% (inactive)
44 | COc1ccc(OC(C)C(=O)N2CC(C)OC(C)C2)cc1 (stereo not given) | 120% | -7.5% (inactive)
45 | CCOC(=O)C(C)On1c(SC(C)C(=O)OCC)nc2ccccc2c1=O (stereo not given) | 107% | -57.6% (inactive)
46 | O=C(COC(=O)Cc1cccc(C(F)(F)F)c1)NCC1CCCO1 (stereo not given) | 134% | -199% (inactive)
47 | CCCc1[nH]nc2c1C(c1cccc(OC(=O)c3ccco3)c1)C(C#N)=C(N)O2 (stereo not given) | 96.7% | 35.2% (inactive)
48 | CS(=O)(=O)N(CC(=O)N1CCN(c2cccc(Cl)c2)CC1)C1CCCCC1 | 78.2% | 8.8% (inactive)
49 | Clc1ccccc1OCc1nn2c(-c3ccncc3)nnc2s1 | 118% | -23.5% (inactive)
50 | Cc1cccc(N2CCN(C(=O)c3cc4c(=O)[nH]c5ccccc5c4n3C)CC2)c1C | 106% | -26.1% (inactive)
51 | N#CC(C(=O)C1CCCCC1)c1nc2ccccc2[nH]1 (stereo not given) | 128% | -107% (inactive)
52 | Cc1nc2ccccc2c2oc(C(=O)NCc3ccccn3)cc12 | 102% | -75.8% (inactive)
53 | COCCN(CC(=O)NC1CCCCC1)C(=O)CSc1nc2ccccc2o1 | 120% | -28.2% (inactive)
54 | Cc1ncoc1C(=O)Nc1cccc(Cl)c1C | 116% | -38.5% (inactive)
55 | COc1cccc(OC)c1C(=O)N1CCOCC1 | 126% | -105% (inactive)
56 | COC(=O)c1ccccc1NC(=O)c1noc2c1CC(C(C)(C)C)CC2 (stereo not given) | 116% | -31.4% (inactive)
57 | Cc1ccc(-c2cc(C(F)F)nc(NCc3cccnc3)n2)cc1 | 118% | -97.8% (inactive)
58 | O=C(NCc1ccccc1)N1CCn2c(nc3ccccc32)C1 | 111% | -13.3% (inactive)
59 | COc1ccc(CN(C)CC(=O)c2c(N)n(Cc3ccccc3)c(=O)n(C)c2=O)c(OC)c1 | 98.3% | 2.2% (inactive)
60 | Cc1nc(C)c(C(=O)Nc2ccc(Oc3ccccc3)cc2)o1 | 119% | -128% (inactive)

Row | Compound | nuclei count | inhibition
61 | CCOc1ccc2nc(NC(=O)C(NS(=O)(=O)c3cccs3)C(C)C)sc2c1 (stereo not given) | 122% | -146% (inactive)
62 | CC1CCN(CCCNC(=O)c2cn(C)c3ccc(S(=O)(=O)N4CCCC4)cc3c2=O)CC1 | 61.5% | 18.8% (inactive)
63 | COCCN1C(=O)C(=O)/C(=C(/O)c2cccc(OC)c2)C1c1ccncc1 (stereo not given) | 92.1% | 54.5% (inactive)
64 | C[C@H](NC(=O)Nc1ccccc1F)C(=O)O | 138% | -78.4% (inactive)
65 | Nc1c(Sc2ccccc2)c(=O)[nH]c(=O)n1Cc1ccccc1 | 78.6% | -3.2% (inactive)
66 | Cc1ccc(C)c(Cn2c(=O)n(CCC(=O)NCc3ccco3)c(=O)c3sccc32)c1 | 93.3% | 17.2% (inactive)
67 | CCn1c(=S)sc2nc(C)sc21 | 124% | -38.4% (inactive)
68 | CC(C)(C)OC(=O)N1CCOCCOCCN(C(=O)OC(C)(C)C)CCOCCOCC1 | 119% | -90.1% (inactive)
69 | O=C(NC1CCCCC1)C(c1ccco1)N(Cc1cccnc1)C(=O)C1COc2ccccc2O1 (stereo not given) | 198% | -4.6% (inactive)
70 | COC(=O)c1c(-c2ccc(F)cc2)noc1N | 104% | -2% (inactive)
71 | Cn1ccnc1C(O)c1ccco1 (stereo not given) | 129% | -146% (inactive)
72 | O=C(NCCN1CCOCC1)c1ccc2c(c1)N(Cc1ccccc1)C(=O)CS2 | 105% | 20.7% (inactive)
73 | N#CC1=C(N)n2c(s/c(=C\c3ccco3)c2=O)=C(C#N)C1c1ccco1 (stereo not given) | 116% | -34.4% (inactive)
74 | c1ccc2c(c1)ccc1nnc(-c3ccc4c(c3)OCO4)n12 | 108% | -25.6% (inactive)
75 | COc1cccc(-c2cc(C(=O)Nc3cc(C)n(Cc4ccc(Cl)cc4)n3)no2)c1 | 100% | 38.9% (inactive)
76 | CCC(C)n1[nH]c(=O)c2c(C)cc(C)nc21 (stereo not given) | 108% | -50.1% (inactive)
77 | CN(CC(=O)Nc1ccncc1)S(=O)(=O)c1ccccc1 | 148% | -141% (inactive)
78 | CC(=O)Oc1cccc(/C=c2\sc3nc(-c4ccco4)nn3c2=O)c1 | 80.7% | -69.5% (inactive)
79 | Cn1c(=O)cc(OCC(=O)N2CCN(c3cccc(C(F)(F)F)c3)CC2)c2ccccc21 | 113% | -12.8% (inactive)
80 | C=CCc1cc(C(=O)N2CCCCC2)ccc1O | 118% | -96.3% (inactive)
